# Measurements published in PubChem BioAssay (Tox21).
# Results filed as inconclusive are left out. Unmarked numbers belong to inactive results. Activity calls are given as the source filed them. Calls come from the whole dose curve; as a rule, active = well fitted cell-killing curve with a large enough effect in the repeat runs; inconclusive = weak or mixed curves; inactive = flat fitted curve, though single readings scatter.
# Test: qHTS RealTime-Glo MT Cell Viability Assay in HepG2 cells - 32 hour (AID 1224877); note: nearly all actives have a fitted effect of over 55% in size
# Settings: RealTime-Glo luminescence; series mostly up to 76.8 µM; activity change, negative = cytotoxic: at the top concentration
# Source text: U.S. Tox21 Program National Center for Advancing Translational Sciences [NCATS] NIH Chemical Genomics Center [NCGC] U.S. Environmental Protection Agency [EPA] National Institutes of Environmental Health Sciences [NIEHS] National Toxicology Program [NTP] U.S. Food and Drug Administration [FDA] Tox21 Assay Overview: Measure of cell viability is critical in the cell-base assay. Analysis of cell viability is necessary for the characterization of cell responses to cytotoxic drugs and environmental stress. A RealTime-Glo MT Cell Viability Assay to monitor cell viability in real time of continues cell culture during 40 hours of compound treatment was used to screen Tox21 10K library compounds in HepG2 cells. The RealTime-Glo MT Cell Viability Assay is a nonlytic, homogeneous, bioluminescent method to measure cell viability in real time using a simple, plate-based method. The assay involves adding NanoLuc luciferase and a cell-permeant prosubstrate to cells in culture. Viable cells reduce the proprietary prosubstrate to generate a substrate for NanoLuc luciferase. This substrate diffuses from cells into the surrounding culture medium, where it is rapidly used by the NanoLuc Enzyme to produce a luminescent signal. The signal correlates with the number of viable cells, making the assay well suited for cytotoxicity studies.
# Tox21 Assay Protocol Summary: The mixture of HepG2 cell suspension and reagents were dispensed at 600cells/6 ul/well in 1536-well tissue culture treated black solid bottom plates using a Multidrop dispenser. After the assay plates were incubated at a 37 C/5% CO2 incubator for 5 hours, 23 nL of compounds dissolved in DMSO, positive and negative controls was transferred to the assay plate by a pintool work station. The plates were incubated at 37 C for 40 hours. The luminescence intensity were measured at 0h, 8h, 16h, 24h, 32h and 40h time points using ViewLux plate reader during compound treatment.
# % is set by controls: 0 for no effect and ±100 for the full control effect; potency is the fitted concentration of half-maximal effect.
SMILES,"activity change, negative = cytotoxic",Potency
CC(CO)(CO)C(=O)O,-0.0862%,
C[C@@H]1C[C@H]2[C@@H]3CCC4=CC(=O)C=C[C@]4(C)[C@@]3(F)[C@@H](O)C[C@]2(C)[C@@]1(O)C(=O)COP(=O)(O)O,-4.78%,
O=C(NC(Cc1cc(=O)[nH]c2ccccc12)C(=O)O)c1ccc(Cl)cc1 (stereo not given),1.21% [at 35.3 µM],
CCC(CO)(CO)[N+](=O)[O-],0.0803%,
Nc1cccc2c(N)cccc12,-19.6%,
CCCCCC,0.378%,
COc1ccc(-c2cc(C(F)F)nn2-c2ccc(S(N)(=O)=O)cc2)cc1F,-13.7% [at 35.3 µM],
CO[C@@H]1[C@@H](OC)[C@H](C)[C@@](O)(CC(=O)O)O[C@H]1[C@H](C)[C@H]1O[C@@]2(CC[C@@](C)([C@H]3CC[C@@](C)([C@@H]4O[C@@H]([C@H]5O[C@](C)(O)[C@H](C)C[C@@H]5C)C[C@@H]4OC4C[C@H](OC)[C@@H](OC)[C@H](C)O4)O3)O2)C[C@H](O)[C@H]1C (stereo not given in full),,5.35 µM (active)
Cc1cc(CCC(=O)OCCOCCOCCOC(=O)CCc2cc(C)c(O)c(C(C)(C)C)c2)cc(C(C)(C)C)c1O,-5.03%,
O=C1[C@@H]2[C@H]3CC[C@H](C3)[C@@H]2C(=O)N1CCCCN1CCN(c2ncccn2)CC1,2.27% [at 35.3 µM],
Nc1ccc(F)cc1,7.89%,
COC(=O)Nc1nc2ccc(C(=O)C3CC3)cc2[nH]1,-22% [at 35.3 µM],
C1=CCC2CC=CC2C1 (stereo not given),0%,
C=C(C)C(=O)OCCC(F)(F)C(F)(F)C(F)(F)C(F)(F)C(F)(F)C(F)(F)F,0.0161%,
O=C(Nc1ccc(C(=O)O)c(O)c1)c1ccccc1,0.772% [at 35.3 µM],
CNC1CCCN(c2c(F)cc3c(=O)c(C(=O)O)cn(C4CC4)c3c2OC)C1 (stereo not given),0.739% [at 35.3 µM],
O=[N+]([O-])C1(Br)COCOC1,,49 µM (active)
O=C1OC(=O)c2c(Br)c(Br)c(Br)c(Br)c21,0.425%,
c1ccc(CCCc2ccncc2)cc1,-3.14%,
Cc1ccccc1S(N)(=O)=O,0.033%,

SMILES,"activity change, negative = cytotoxic",Potency
COc1cc(S(=O)(=O)Nc2ccccc2)c(OC)cc1N,-17.5%,
c1ccc2sc(SSc3nc4ccccc4s3)nc2c1,1.02% [at 15.8 µM],
CCOc1ncc(F)c(=O)[nH]1,3.2% [at 35.3 µM],
O=C(O)CO,0.338%,
Cc1c(C2(c3cc(Br)c(O)c(Br)c3C)OS(=O)(=O)c3ccccc32)cc(Br)c(O)c1Br,-12.4%,
COc1ccc(-n2nc(C(F)F)cc2-c2ccc(S(C)=O)cc2)cc1 (stereo not given),-1.58%,
O=C(c1ccccc1)C1CCC1,1.88%,
Nc1ccn([C@H]2CS[C@@H](CO)O2)c(=O)n1,1.76%,
CCc1ccc(C)cc1,-2.54%,
C/C(C=O)=C\c1ccccc1,-0.522%,
CCC(Cl)CC(Cl)C(Cl)C(Cl)C(Cl)C(C)Cl (stereo not given),-0.891% [at 15.8 µM],
BrC(Br)C(Br)Br,0.342%,
O=C(O)CN1C(=O)c2cccc3cccc(c23)C1=O,1.93% [at 35.3 µM],
COc1ccc(C2C(=O)c3ccccc3C2=O)cc1,2.83% [at 35.3 µM],
O=S(=O)(Cl)c1c(Cl)cccc1Cl,4.39%,
CCN(CC)c1ccc(C(=C2C=CC(=[N+](CC)CC)C=C2)c2ccc(S(=O)(=O)O)cc2S(=O)(=O)[O-])cc1,-6.32%,
CC(=O)C(C)=O,1.99%,
CCCCCCCCCCCCCOC(=O)CCSCCC(=O)OCCCCCCCCCCCCC,0.647% [at 15.8 µM],
CC1CCCC(=O)C1=O (stereo not given),1.39%,
O[C@@H](CNC[C@H](O)[C@H]1CCc2cc(F)ccc2O1)[C@@H]1CCc2cc(F)ccc2O1,,15.1 µM (active)
